# SENP8 block-1: SENP8 protease inhibition; Q96LD8; purified SENP8, Z-RLRGG-aminoluciferin cleavage, luminescence; inhibition, % at 10 µM; actives 1.2% (n = 330,000); AID 2540; in the data active means inhibition above about 50%
# Platelet DG rel: modulates dense granule release in human platelets. human platelet-rich plasma, SFLLRN dense granule ATP release, luminescence. inhibition, %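 (compounds screened at 7.5 µM in platelet-rich plasma)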. actives 0.22% (n = 300,000). AID 1663;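 active means mean replicate score, as percent of positive control, at or above 50; inconclusive means mean below 50 but at least one replicate at or above 50; inactive means mean and every replicate below 50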
# SENP7 block: SENP7 protease inhibition. Q9BQF6. recombinant SENP7, Z-RLRGG-aminoluciferin luminescence, 40 min. inhibition, % at 5 µM. actives 1.5% (n = 330,000). AID 434973;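 active means inhibition above about 50% at the single test dose, limit read from the data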;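 further: plate controls were DMSO with enzyme for no effect and no enzyme buffer wells for full effect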
# SENP8 block-2: blocks human SENP8 cleavage of Nedd8 substrate | recombinant SENP8, Nedd8 substrate fluorescence | inhibition, % at 20 µM | actives 0.64% (n = 360,000) | AID 602440; in the data active means inhibition mostly above about 40%, no sharp cut-off; inactive means mostly below about 27%
# SENP6 inh: blocks the human protease SENP6; Q9GZR1; Recombinant SENP6 catalytic domain, aminoluciferin luminescence; actives 1.8% (n = 330,000); AID 2599; inhibition, % at 10 µM;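 active means inhibition above about 50% at the single tested dose, limit read from the data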;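 further: plate controls were DMSO wells with enzyme for no effect and DMSO wells lacking enzyme for full effect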
# Target sequence (Q9GZR1 628-1112 limits assumed): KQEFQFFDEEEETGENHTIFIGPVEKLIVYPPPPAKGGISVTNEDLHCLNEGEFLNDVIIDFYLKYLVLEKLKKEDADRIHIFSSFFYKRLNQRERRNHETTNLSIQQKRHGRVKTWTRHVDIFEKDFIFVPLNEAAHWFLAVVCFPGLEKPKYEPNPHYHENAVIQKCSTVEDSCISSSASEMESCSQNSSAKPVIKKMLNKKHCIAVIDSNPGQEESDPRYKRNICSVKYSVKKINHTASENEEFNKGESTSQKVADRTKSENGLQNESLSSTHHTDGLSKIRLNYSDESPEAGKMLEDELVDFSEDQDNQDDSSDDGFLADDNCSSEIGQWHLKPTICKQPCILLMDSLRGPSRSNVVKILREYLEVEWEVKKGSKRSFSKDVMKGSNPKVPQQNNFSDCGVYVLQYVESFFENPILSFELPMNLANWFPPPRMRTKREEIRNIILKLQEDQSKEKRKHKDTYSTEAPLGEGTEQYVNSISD
# SENP8 confirm: confirmation of human SENP8 protease inhibitors; Recombinant SENP8, Z-RLRGG-aminoluciferin luminescence, 60 min; inhibition, % at 12.5 µM; actives 40% (n = 6,200); shares compounds with SENP7 block;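 active means mean inhibition across replicates above about 50%, limit read from the data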
# SENP6 confirm: confirmation of human SENP6 protease inhibitors; recombinant SENP6, Z-RLRGG-aminoluciferin luminescence; actives 58% (n = 6,200); inhibition, % at 12.5 µM; AID 488915; shares compounds with SENP7 block
# SENP7 confirm: confirmation of human SENP7 protease inhibitors. shares compounds with SENP7 block. recombinant SENP7, Z-RLRGG-aminoluciferin luminescence, 40 min. inhibition, % at 12.5 µM. actives 69% (n = 6,200). AID 488917
# Casp3 SENP sel: caspase-3 inhibition (SENP selectivity assay); shares compounds with SENP7 block; purified caspase-3, Z-DEVD-aminoluciferin luminescence, 60 min; inhibition, % at 12.5 µM; actives 60% (n = 6,200); AID 488918;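 active means mean inhibition above about 50%, limit read from the data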;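 further: plate controls were enzyme with DMSO for no effect and wells without caspase-3 for full effect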
# Target sequence (P42574 28-227 limits assumed): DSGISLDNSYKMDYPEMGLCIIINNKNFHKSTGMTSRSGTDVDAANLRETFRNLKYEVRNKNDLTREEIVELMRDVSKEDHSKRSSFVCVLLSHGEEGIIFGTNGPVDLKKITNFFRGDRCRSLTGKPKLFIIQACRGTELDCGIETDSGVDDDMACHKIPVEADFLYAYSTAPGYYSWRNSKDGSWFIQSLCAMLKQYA
# Luc interf: interferes with luciferase luminescence in SENP counter-screen | AID 488919 | Pre-incubated SENP8/Z-RLRGG-aminoluciferin, luciferase luminescence interference | actives 39% (n = 6,200) | inhibition, % at 12.5 µM | shares compounds with SENP7 block;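 active means mean inhibition above about 50% when retested at one dose, limit read from the data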;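 further: plate controls were DMSO wells with completed reaction for no effect and substrate without enzyme for full effect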
# Numbers without * were called inactive; ? = inconclusive; . = no result given. The list is not random: actives were taken first. Their share in the collection is about 2.4%.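 How the source made its calls, unless noted: active means mean inhibition above about 50% in the one-dose retest (limit read from the data); inactive means the rest.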
SMILES,SENP8 block-1,Platelet DG rel,SENP7 block,SENP8 block-2,SENP6 inh,SENP8 confirm,SENP6 confirm,SENP7 confirm,Casp3 SENP sel,Luc interf
CCc1ccccc1NC(=O)CN1CCN(C(=O)CCC(=O)N2CCC(c3ccccc3)=N2)CC1,1.2,.,-6.3,18.1,-6.3,.,.,.,.,.
CN(C)S(=O)(=O)c1cccc(NC(=S)Nc2cccc3cnccc23)c1,.,0.2,.,-229.1,.,.,.,.,.,.
Cc1ccc2nc(-c3cc(N)cc(N)c3)oc2c1,16.0,24.3,11.0,-324.1,25.2,.,.,.,.,.
Cc1nc2cc(-c3ccc(Br)cc3)[nH]n2c(=O)c1Cl,74.5*,0.2,26.5,-3.4,81.6*,-0.1,2.1,3.4,11.1,10.1
Cc1ccc(-n2ncc3c2CC(C)(C)CC3NC(=O)CCc2cccnc2)cc1 (stereo not given),-8.3,6.2,16.7,8.7,4.6,.,.,.,.,.
CCOc1ccc(NC(=S)Nc2cccc3ccccc23)cc1,50.4*,21.8,33.5,-404.2,88.2*,8.9,8.7,11.3,2.8,9.5
COc1ccc(NC(=O)c2ccc(-c3ccccc3Cl)o2)cc1,69.0*,4.8,52.0*,6.4,74.6*,47.5,64.3*,86.1*,48.7,5.3
C=C(C)C(=O)Oc1ccc(N2C(=O)[C@@H]3C4C=CC(C4)[C@@H]3C2=O)cc1,-9.7,-1.1,-1.9,10.4,-22.2,.,.,.,.,.
COc1ccc(C(=O)c2coc(-c3ccccc3C(=O)O)c2C(=O)O)cc1,-2.1,-0.8,2.7,5.2,-12.5,.,.,.,.,.
CCCCNC(=O)C1CCN(Cc2ccccn2)CC1,-2.4,-3.3,-7.2,6.2,-7.9,.,.,.,.,.
CN1C(=O)CCC(CCC(=O)O)(c2ccccc2O)C1=O (stereo not given),0.6,-0.7,-6.3,5.6,7.1,.,.,.,.,.
C=CCn1c(NC(=O)c2ccccc2Cl)c(C#N)c2nc3ccccc3nc21,96.7*,-13.8,48.7,-352.8,93.8*,26.3,73.3*,65.7*,6.3,4.6
COc1ccc2c(c1)CCc1c(C(=O)NC3CCCCC3)noc1-2,0.1,-2.5,86.2*,16.2,33.2,-24.1,-11.3,-0.2,3.6,-3.0
O=C(/C=C/c1ccccc1)n1cnnc1SC/C=C/c1ccccc1,8.1,5.9,28.9,12.9,58.9*,38.6,48.0,68.4*,32.4,37.5
CS(=O)(=O)c1ccccc1C(=O)Nc1ccc(S(=O)(=O)N2CCCC2)cc1,3.6,.,-13.4,4.9,-6.8,.,.,.,.,.
COc1ccc(-c2nc3cc(NC(=O)c4ccc5c(c4)OCO5)ccc3o2)cc1,-0.5,-3.2,-0.3,-275.4,2.5,.,.,.,.,.
Oc1ccc(N=Nc2n[nH]c(-c3ccccc3)n2)cc1,96.1*,24.3,98.3*,19.7,94.2*,97.8*,98.5*,102.3*,97.8*,97.5*
CCOC(=O)C1C(=O)C(=O)N(Cc2ccccc2)C1C(=O)OCC (stereo not given),.,.,.,-2.2,.,.,.,.,.,.
Cc1ccc(Nc2ncccc2C(=O)O)cc1C,34.4,-2.6,2.2,1.8,46.4,.,.,.,.,.
O=S1(=O)CC/C(=N/Nc2ccccn2)c2cc(F)ccc21,-6.9,5.4,62.7*,8.5,-15.4,4.4,7.1,8.1,3.7,1.8
COc1cc(S(=O)(=O)Nc2cccc(C)c2)ccc1N=Cc1c(C)[nH]n(-c2ccccc2)c1=O,7.1,0.3,1.8,.,-0.1,.,.,.,.,.
CC1CCCC(NC(=O)CCC(=O)N2CCOc3ccccc32)C1C (stereo not given),-4.3,-0.6,-13.9,15.0,-10.5,.,.,.,.,.
O=C(Nc1ccc(C(=O)O)cc1)Nc1cccc2ccccc12,17.0,-3.6,34.3,-73.8,57.5*,38.4,34.1,64.8*,62.3*,33.7
Cc1ccc(S(=O)(=O)c2c(C)cc(C)nc2Cl)cc1,2.6,4.6,2.4,27.9,61.9*,2.4,-0.2,-4.8,-4.8,-3.0
Cc1csc(=O)n1CC(=O)OCC(=O)NC(C)c1ccc(F)cc1 (stereo not given),4.2,.,5.1,8.3,8.8,.,.,.,.,.
SMILES,SENP8 block-1,Platelet DG rel,SENP7 block,SENP8 block-2,SENP6 inh,SENP8 confirm,SENP6 confirm,SENP7 confirm,Casp3 SENP sel,Luc interf
O=C(NCc1ccccn1)C(=O)NCC1OCCCN1S(=O)(=O)c1cc(F)ccc1F (stereo not given),-5.9,-4.8,-7.3,7.1,-21.5,.,.,.,.,.
Fc1c(F)c(F)c(CSc2nc3ccccc3[nH]2)c(F)c1F,-4.8,-4.6,4.4,26.3,-2.0,.,.,.,.,.
COc1ccccc1NC(=O)C(=O)c1cn(CC(=O)N2CCOCC2)c2ccccc12,46.7,10.3,55.7*,12.6,51.9*,8.8,40.4,16.6,10.3,1.6
CC(C)c1ccc(NC2CCCN(C(=O)CCc3cnn(C)c3)C2)cc1 (stereo not given),-5.5,2.4,2.5,7.5,10.4,.,.,.,.,.
CC1(c2nnc(Cc3ccccc3)o2)CC(c2cccnc2)=NO1 (stereo not given),-5.1,8.6,-4.5,-12.5,5.7,.,.,.,.,.
O=C1C(=O)N(Cc2ccccc2)C(=O)N1CCN1C(=O)c2ccccc2C1=O,-11.0,7.7,-9.4,9.1,-39.2,.,.,.,.,.
COc1ccc(-c2csc(NC(=O)c3ccccc3Br)c2C(=O)O)cc1,29.8,23.3,5.8,5.0,52.5*,49.4,48.6,68.5*,47.9,61.6*
O=C(/C=C\Nc1cccc(F)c1)c1cccs1,88.8*,17.4,92.4*,-283.9,94.4*,95.6*,96.9*,102.0*,93.3*,94.8*
CCOC(=O)CSc1nnc(NC(=O)CCc2ccccc2)s1,-4.0,2.0,-3.5,-3.6,-2.3,.,.,.,.,.
O=C(c1cccc(Br)c1)c1coc2ccc(O)cc12,84.2*,.,72.2*,17.5,86.4*,56.5*,73.3*,94.8*,50.6*,23.7
Cc1ccc(S(=O)(=O)/N=C(/NC(=S)Nc2ccccc2)c2ccccc2)cc1,36.6,3.6,47.3,13.3,73.6*,67.2*,65.4*,85.8*,34.8,27.9
CCC(C)c1ccc(OCc2ccc(C(=O)O)o2)cc1 (stereo not given),94.2*,-0.9,79.8*,13.5,95.5*,3.1,98.3*,102.3*,47.8,97.5*
O=c1c(-c2ccccc2)cocc1-c1ccccc1,.,.,.,18.0,.,.,.,.,.,.
O=C(O)c1ccc(N/N=C/c2ccc(OC(=O)c3ccccc3Cl)cc2)cc1,89.6*,0.6,46.6,-21.5,91.4*,76.5*,96.5*,97.7*,45.1,7.3

# Screening data as filed in PubChem BioAssay.
